In the library only some 0.86% were active in any assay of this set; here they are far more common.
CDC25B CDK2 inh: human CDC25B-CDK2/CyclinA binding inhibition | z-score (concentration not given with the values) | hit rate 0.72% among 94,000 | HTRF CDC25B-CDK2/CyclinA binding, anti-His/anti-Flag; active compounds read high | AID 1259370 | P30305+P24941; in the data active = z-score above about 3.2
TAR Tat displ: HIV-1 TAR-Tat binding disruption; AID 1259389; z-score (concentration not given with the values); hit rate 0.6% among 100,000; HIV-1 TAR RNA, Tat peptide displacement FRET; active compounds read high; active = z-score of 3 or more in at least 2 runs
A number is an active result.

`O=C1/C(=C\c2ccc(O)c(O)c2)Oc2c1ccc(O[C@@H]1O[C@H](CO)[C@@H](O)[C@H](O)[C@H]1O)c2O` gave TAR Tat displ 16.
Screening CC(C)(C)c1ccc(C2Nc3cccc4cccc(c34)N2)cc1 returned CDC25B CDK2 inh inactive and TAR Tat displ 7.1.
`COc1ccc(S(=O)(=O)N2CCCC(C)C2)cc1OC` (stereo unspecified) gave CDC25B CDK2 inh inactive and TAR Tat displ inactive.
Cc1c(NC(=O)C2CCCCC2C(=O)O)c(=O)n(-c2ccccc2)n1C (stereo unspecified) was read as CDC25B CDK2 inh inactive and TAR Tat displ inactive.
`Cc1ccc(NC(=O)CSCc2cc(=O)n3nc(C4CC4)sc3n2)c(C)c1` gave TAR Tat displ inactive.
`CCCCCCCCCCCCCCCC(=O)OC[C@H](O)[C@H]1OC(=O)C(O)=C1O` gave TAR Tat displ 17.2.
Screening N/C(=N\OC(=O)c1cnc2n(c1=O)CCS2)c1ccc(C(F)(F)F)cc1 returned CDC25B CDK2 inh inactive.
Cc1cc(-c2ccc(=O)[nH]n2)cc(S(=O)(=O)N2CCN(c3ccccc3)CC2)c1C was read as TAR Tat displ inactive.
Screening CCOc1cc(C2CC(=O)N3CN(c4ccc(C)c(C)c4)CSC3=C2C#N)ccc1O (stereo unspecified) returned CDC25B CDK2 inh inactive and TAR Tat displ inactive.
For Cc1cc(C)c2nc(C)cc(Nc3ccc(N(C)C)cc3)c2c1 the results were CDC25B CDK2 inh inactive and TAR Tat displ inactive.
Screening CCOC(=O)c1nn(-c2ccccc2)c(=O)c2c(N)scc12 returned CDC25B CDK2 inh 19 and TAR Tat displ inactive.
For Cn1c(=O)c2c(SCC(=O)Nc3ccc4c(c3)OCO4)nc(-c3ccccc3)nc2n(C)c1=O the results were TAR Tat displ inactive.
Screening COc1cccc(C=Nc2ccccc2SCCC#N)c1O returned CDC25B CDK2 inh 6.9.
Screening Cc1ccnc(NC(=O)CCS(=O)(=O)c2ccc3c(c2)NC(=O)CS3)c1 returned TAR Tat displ inactive.
`Cc1nn2cc(-c3ccccc3)cc2c2c(C)n(Cc3ccccc3)c(C)c12` gave CDC25B CDK2 inh inactive and TAR Tat displ inactive.
`CN(C)S(=O)(=O)c1ccc2nc(NC(=O)c3nc4ccccc4s3)sc2c1` gave TAR Tat displ inactive.
For O=C(CSc1nnc(-c2cccnc2)o1)NCC1CCCO1 (stereo unspecified) the results were CDC25B CDK2 inh inactive and TAR Tat displ inactive.
For O=C1c2ccccc2-c2onc3c(N4CCOCC4)cc(NCCN4CCCC4)c1c23 the results were CDC25B CDK2 inh inactive and TAR Tat displ inactive.
`COc1ccccc1N1CSC2=C(C#N)C(c3ccc(SC)cc3)CC(=O)N2C1` (stereo unspecified) gave CDC25B CDK2 inh 4.6 and TAR Tat displ inactive.
For Cc1cccc(Oc2coc3cc(OCC(=O)OCc4ccccc4)ccc3c2=O)c1 the results were CDC25B CDK2 inh inactive and TAR Tat displ inactive.
`CCN(CC)C(=O)Nc1ccc2snnc2c1` gave CDC25B CDK2 inh 9.12 and TAR Tat displ inactive.
For O=C(NCc1ccccc1)Nc1ccc2snnc2c1 the results were CDC25B CDK2 inh 11.3 and TAR Tat displ inactive.
For O=C1CC(=O)Nc2cc(S(=O)(=O)Nc3ccc(F)cc3)ccc2N1 the results were CDC25B CDK2 inh inactive and TAR Tat displ inactive.
Screening Cc1ccc(N2CSC3=C(C#N)C(c4cccs4)CC(=O)N3C2)cc1 (stereo unspecified) returned CDC25B CDK2 inh 4.1 and TAR Tat displ inactive.
For Cn1cc(S(=O)(=O)N2CCc3ccccc32)cc1C(=O)NC1CCCc2ccccc21 (stereo unspecified) the results were CDC25B CDK2 inh inactive and TAR Tat displ inactive.
For COc1ccc(-c2cc3nc(C)cc(NCC(C)C)n3n2)cc1OC the results were CDC25B CDK2 inh inactive and TAR Tat displ inactive.
`CCOCCCNc1cc(N2CCN(c3ccccc3)CC2)c2noc3c2c1C(=O)c1ccccc1-3` gave CDC25B CDK2 inh inactive and TAR Tat displ inactive.
CN1CCc2c(n(CC(O)CN3C(=O)c4ccccc4S3(=O)=O)c3ccccc23)C1=O (stereo unspecified) was read as CDC25B CDK2 inh 19 and TAR Tat displ inactive.
For CNc1nc2[nH]c(=O)cc(O)c2s1 the results were CDC25B CDK2 inh inactive and TAR Tat displ inactive.
For COc1ccc(C2CC(=O)N3CN(Cc4ccco4)CSC3=C2C#N)cc1 (stereo unspecified) the results were CDC25B CDK2 inh 3.2 and TAR Tat displ inactive.
CCOc1cccc2c1Oc1[nH]c(-c3cc(OC)c(OC)c(OC)c3)nc(=S)c1C2 was read as CDC25B CDK2 inh inactive.
For COc1ccc(NC2=NS(=O)(=O)C(c3ccc(C(C)C)cc3)=C2C)cc1OC the results were CDC25B CDK2 inh inactive and TAR Tat displ inactive.
Screening CC(C)(C)c1ccc(C(=O)N2CCN(c3oc(/C=C/c4ccccc4)nc3C#N)CC2)cc1 returned CDC25B CDK2 inh inactive and TAR Tat displ inactive.
For COc1cc(OC)c(C2Nc3cccc4cccc(c34)N2)c(OC)c1 the results were CDC25B CDK2 inh inactive and TAR Tat displ inactive.
Screening CCOC(=O)c1c(C)oc2c1c1c(c3ccccc32)OCN(CC2CCCO2)C1 (stereo unspecified) returned CDC25B CDK2 inh 17 and TAR Tat displ inactive.
`COCCN(C(=O)c1sc2nc3n(c(=O)c2c1C)CCCCC3)C1CCN(C(C)=O)CC1` gave TAR Tat displ inactive.
For O=C(COC(=O)c1cccs1)c1ccc(Cl)cc1 the results were CDC25B CDK2 inh 16.9.
Screening COc1ccc(CN[C@H]2CS(=O)(=O)C[C@@H]2S(=O)(=O)c2ccc(OC)cc2)cc1 returned CDC25B CDK2 inh inactive and TAR Tat displ inactive.
Screening COc1ccc(-c2cn3c(n2)sc2cc(C(=O)N4CCCC4)ccc23)cc1 returned TAR Tat displ inactive.
c1ccc(C2Nc3cccc4cccc(c34)N2)cc1 was read as CDC25B CDK2 inh inactive and TAR Tat displ 10.
For Clc1ccccc1/C=C/c1nn2c(-c3ccco3)nnc2s1 the results were CDC25B CDK2 inh inactive and TAR Tat displ 18.8.
Screening COc1cccc(C2CC(=O)N3CN(Cc4ccco4)CSC3=C2C#N)c1OC (stereo unspecified) returned CDC25B CDK2 inh 3.37 and TAR Tat displ inactive.
Cc1ccc(/C=C/c2nn3c(-c4ccco4)nnc3s2)cc1C was read as CDC25B CDK2 inh inactive and TAR Tat displ 16.6.
Screening Cc1ccc(CN2CC(O)=C(c3nc4ccccc4[nH]3)C2=N)cc1 returned CDC25B CDK2 inh inactive and TAR Tat displ inactive.
Brc1cnc(N2CCOCC2)nc1 was read as CDC25B CDK2 inh inactive and TAR Tat displ inactive.
For O=C1c2cccc3c(N4CCOCC4)ccc(c23)C(=O)N1c1cccc(O)c1 the results were CDC25B CDK2 inh inactive and TAR Tat displ inactive.
COc1ccc(Nc2cc(Nc3cccc(F)c3)ncn2)cc1 was read as CDC25B CDK2 inh inactive and TAR Tat displ inactive.
For COc1ccc(/C(C)=N/OCc2cccc(C(=O)O)c2)cc1OC the results were CDC25B CDK2 inh inactive.
`CC12OC(C(Br)C1Br)C1C(=O)OC(=O)C12` (stereo unspecified) gave CDC25B CDK2 inh 6.07.
`CCCn1cc(S(=O)(=O)c2cc(C)cc(C)c2)c(=O)c2cc(F)c(N3CCN(CC)CC3)cc21` gave TAR Tat displ inactive.
CN1CCN(C(=O)C2CCN(C(=O)c3cnn(-c4ccccc4)c3-n3cccc3)CC2)CC1 was read as CDC25B CDK2 inh inactive and TAR Tat displ inactive.

Bioassay records from PubChem.
